Each structure is given as a SMILES string. Values without a mark were called inactive. Records with an inconclusive call do not appear. Activity calls are given as the source filed them. Unless noted, the call rests on the fitted dose curve; in most records, active means well fitted curve in the direction sought with a large enough effect in the repeat runs; inconclusive means weak or mixed curves; inactive means no such curve, though single readings can be large; an effect the other way counts as inactive or inconclusive.

The target of assay [1] is Progesterone receptor (Homo sapiens) (UniProt P06401). The experiment in a line: qHTS assay to identify small molecule agonists of the progesterone receptor (PR) signaling pathway (AID 1346784; calls by dose curve; further: nearly all actives have a fitted effect of over 30% in size). The method in brief:
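Reporter assay, GripTite PR-UAS-bla HEK 293T cells: 16 hr exposure to DMSO-dissolved compounds at 37C, 5% CO2, in steroid-depleted (2% charcoal-stripped FBS) medium; beta-lactamase measured by FRET fluorescence.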
A general note: Quantitative high-throughput screening tests each substance at several concentrations.

For assay [2] the target is unchanged. The assay can be described thus: qHTS assay to identify small molecule antagonists of the progesterone receptor (PR) signaling pathway (AID 1346795; active means well fitted inhibition curve with a large enough effect in the signal ratio in the repeat runs, not every such curve was filed as active; the % refers to the signal ratio). The essentials: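 Stimulus R5020 at 1 nM final; cells HEK293T PR-UAS-bla; medium with 2% charcoal-stripped FBS; compound exposure 16 hr at 37C, 5% CO2; detection by FRET beta-lactamase substrate, 2 hr, room temperature.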

Assay [3] in a line: qHTS assay to identify small molecule antagonists of the progesterone receptor (PR) signaling pathway - cell viability counter screen (AID 1346798). Further: series mostly up to about 92 µM; nearly all actives have a fitted effect of over 50% in size. The essentials: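 In the same plates used for the beta-lactamase readout, cell viability of compound- and R5020-treated PR-UAS-bla HEK293T cells (16 hr, 37C) was assessed by CellTiter-Glo luminescence.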
Assay [4] is described as follows: qHTS assay to identify small molecule antagonists of the TGF-beta/Smad signaling pathway - cell viability counter screen (AID 1346824). Further: nearly all actives have a fitted effect of over 50% in size. The essentials: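 SBE-bla HEK 293T cells were plated overnight at 37 C, then given compounds in DMSO plus TGF-beta1 (added as 0.25 ng/mL solution) for 5 hr. After the bla read, CellTiter-Glo was added to the same wells and luminescence read after 30 min at room temperature.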

Assay [5] in a line: qHTS assay to identify small molecule agonists of the TGF-beta/Smad signaling pathway - cell viability counter screen (AID 1346829). Further: top concentration of the series differs between compounds; nearly all actives have a fitted effect of over 45% in size. The method in brief: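 Luminescence from CellTiter-Glo, read after a 30 min room-temperature incubation, gives cell viability of SBE-bla HEK 293T cells treated 5 hr with compounds at 37 C.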
A short description of assay [6]: qHTS assay to identify small molecule agonists of the TGF-beta/Smad signaling pathway (AID 1346859; active means well fitted activation curve with a large enough effect in the signal ratio in the repeat runs, not every such curve was filed as active; the % refers to the signal ratio; further: series mostly up to about 77 µM). The method in brief: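 Screening used HEK 293T SBE-bla cells at 4,000/well. Test agents: 5 hr, 37 C. Detection: FRET substrate, 2 hr RT, then excitation 405 nm with emissions at 460 and 530 nm.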
Assay [7] has as its target Thyrotropin-releasing hormone receptor (Homo sapiens) (UniProt P34981). The assay can be described thus: qHTS assay to identify small molecule antagonists of the thyrotropin-releasing hormone receptor (TRHR) signaling pathway (AID 1346877; active means well fitted inhibition curve with a large enough effect in the repeat runs, not every such curve was filed as active; further: series mostly up to about 51 µM). The method in brief:
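In this cell-based calcium flux format, HEK293 cells expressing TRHR received test compound for 5 min before the agonist TRH (1 nM final). Dye loading lasted 2 h at 37 °C.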

For assay [8] the target is unchanged. The assay can be described thus: qHTS assay to identify small molecule agonists of the thyrotropin-releasing hormone receptor (TRHR) signaling pathway (AID 1346891; calls by dose curve; further: series mostly up to about 58 µM). The essentials: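 Readout was intracellular calcium fluorescence in TRHR-Hek293 cells. Cells were incubated 18 h, dye-loaded 2 h at 37 °C, and treated with compound in agonist mode.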
Assay [9] can be described thus: Human pregnane X receptor (PXR) small molecule agonists, qHTS cell viability counter screen (AID 1346977). Further: nearly all actives have a fitted effect of over 50% in size. The method in brief: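 In each well, the PXR reporter HepG2 line was checked for viability: CellTiter-Fluor reagent added 23hr post-dosing, fluorescence read after 1hr incubation at 37C.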
The nature of assay [10]: Caspase-3/7 induction in HepG2 cells by small molecules, qHTS assay (AID 1346978). Further: nearly all actives have a fitted effect of over 15% in size. The essentials: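 Wild-type HepG2 cells (2,000/well) were settled 5 h at 37 C, 5% CO2, then exposed to compounds in DMSO for 17 h. Caspase-3/7 activity was read by luminescence 30 min after adding Caspase-Glo 3/7 reagent at room temperature.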
Assay [11] is described as follows: Caspase-3/7 induction in CHO-K1 cells by small molecules, qHTS cell viability counter screen (AID 1346979). Further: nearly all actives have a fitted effect of over 35% in size. The essentials:
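Following a 5hr settling period, CHO-K1 cells at 1,500 per well received DMSO-dissolved compounds. Cell viability was quantified 16hr later by CellTiter-Fluor fluorescence, measured after 1hr with reagent at 37C.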

The nature of assay [12]: Caspase-3/7 induction in CHO-K1 cells by small molecules, qHTS assay (AID 1346980). Further: nearly all actives have a fitted effect of over 15% in size. The method in brief:
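Wild-type cells were seeded at 1,500 per well and settled 5 hr at 37 C, 5% CO2, then exposed to DMSO-dissolved compounds for 17 hr. Caspase-Glo 3/7 reagent was added, and luminescence was read after 30min at room temperature.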

The nature of assay [13]: Caspase-3/7 induction in HepG2 cells by small molecules, qHTS cell viability counter screen (AID 1346981). Further: series mostly up to about 92 µM; nearly all actives have a fitted effect of over 30% in size. The essentials:
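Counter screen for cytotoxicity: HepG2 exposed 16 hr to compounds, then CellTiter-Fluor viability signal (fluorescence, 1 hr reagent incubation).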

Assay [14] has as its target Nuclear receptor subfamily 1 group I member 2 (Homo sapiens) (UniProt O75469). The experiment in a line: Human pregnane X receptor (PXR) small molecule agonists, qHTS assay (AID 1346982). Further: nearly all actives have a fitted effect of over 35% in size. Further: potency means the concentration at half of the fitted maximal effect. The method in brief: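 Luminescence (ONE-Glo, 30 min RT) after 24 hr compound exposure of PXR-Luc HepG2 cells; cells rested 5 hr post-plating in 5% charcoal-stripped FBS medium.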
Assay [15] addresses Cytochrome P450 2D6 (Homo sapiens) (UniProt P10635). The assay can be described thus: Cytochrome P450 Family 2 Subfamily D Member 6 (CYP2D6) small molecule antagonists: luciferase reporter qHTS assay (AID 1671196). Further: nearly all actives have a fitted effect of over 50% in size. Further: potency means the concentration at half of the fitted maximal effect. The essentials: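 Inhibition of CYP2D6 was gauged by loss of luminescence, since light produced tracks the luciferin generated from a proluciferin substrate. A 10 min room-temperature preincubation preceded 1 h NADPH-supported turnover.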
A general note: Reporter assays use an easily measured gene product as a stand-in for the process of interest.

The target in assay [16] is Nuclear receptor subfamily 1 group I member 2 (Rattus norvegicus) (UniProt Q9R1A7). The assay can be described thus: Rat pregnane X receptor (rPXR) activation by small molecules, qHTS assay (AID 1346983). Further: nearly all actives have a fitted effect of over 20% in size. As to conditions: rPXR luciferase reporter cells, One-Glo luminescence, 24 h; max activation: active compounds read high. The method in brief: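 Cell-based rPXR luciferase reporter assay, 2,000 cells per well, rested 5hr at 37 C before compound addition in DMSO, then 24 hr at 37 C. One-Glo reagent was added and luminescence read after 30 min at room temperature.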

Assay [17] addresses Nuclear receptor subfamily 1 group I member 2 (Homo sapiens) (UniProt O75469). The assay can be described thus: CYP3A4 induction through human pregnane X receptor (PXR) by small molecules, qHTS assay (AID 1346984). Further: nearly all actives have a fitted effect of over 40% in size. The method in brief:
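DPX-2 reporter cells; 24h cpd, 37C; Luciferin-IPA 3uM final x3h; One-Glo 30 min RT; lumi read.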

Assay [18] shares this target. The assay can be described thus: Human pregnane X receptor (PXR) activation by small molecules, qHTS assay (AID 1346985). Further: nearly all actives have a fitted effect of over 40% in size. The method in brief:
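DPX-2 cells (HepG2 co-transfected with a PXR response element and a CYP3A4-promoter luciferase construct) were seeded at 2,000 per well, rested 5 hr at 37C, then exposed to DMSO-dissolved compounds for 24 hr. Activation was read as luciferase luminescence.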

Assay [19] deals with Cytochrome P450 2C19 (Homo sapiens) (UniProt P33261). The assay can be described thus: Cytochrome P450 Family 2 Subfamily C Member 19 (CYP2C19) small molecule antagonists: luciferase reporter qHTS assay (AID 1671197). Further: nearly all actives have a fitted effect of over 65% in size. Further: potency means the concentration at half of the fitted maximal effect. The essentials: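 CYP2C19 P450-Glo, 1536-well qHTS. Cpd + enzyme/proluciferin substrate 10 min RT; + NADPH regen, 37C 1 h; stop with luciferin detection reagent, 20 min RT, luminescence (RLU). Pos ctrl ketoconazole.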

Assay [20] can be described thus: qHTS assay to identify small molecule agonists of the progesterone receptor (PR) signaling pathway - cell viability counter screen (AID 1346799; calls by dose curve; further: nearly all actives have a fitted effect of over 45% in size). The essentials: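 Multiplexed viability read: CellTiter-Glo luminescence, 30 min RT, following LiveBLAzer FRET measurement on PR-UAS-bla HEK293T cells exposed to compounds 16 hr.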
On the % scale 0 is the no-effect control and ±100 the full control effect.

Nuclear receptor subfamily 1 group I member 2 (Homo sapiens), sequence (O75469 whole entry, looked up): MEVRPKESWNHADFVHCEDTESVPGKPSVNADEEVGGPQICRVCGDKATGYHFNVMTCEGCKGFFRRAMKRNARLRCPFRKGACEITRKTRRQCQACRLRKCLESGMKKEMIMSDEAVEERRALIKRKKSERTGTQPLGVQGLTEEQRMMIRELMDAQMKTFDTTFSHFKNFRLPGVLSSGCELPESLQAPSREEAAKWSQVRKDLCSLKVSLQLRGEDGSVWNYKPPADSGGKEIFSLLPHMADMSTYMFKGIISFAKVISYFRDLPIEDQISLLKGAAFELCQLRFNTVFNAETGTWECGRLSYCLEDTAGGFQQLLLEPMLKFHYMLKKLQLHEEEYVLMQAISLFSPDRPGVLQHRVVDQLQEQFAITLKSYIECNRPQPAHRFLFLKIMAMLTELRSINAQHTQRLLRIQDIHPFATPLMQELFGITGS
Nuclear receptor subfamily 1 group I member 2 (Rattus norvegicus), sequence (Q9R1A7 whole entry, looked up): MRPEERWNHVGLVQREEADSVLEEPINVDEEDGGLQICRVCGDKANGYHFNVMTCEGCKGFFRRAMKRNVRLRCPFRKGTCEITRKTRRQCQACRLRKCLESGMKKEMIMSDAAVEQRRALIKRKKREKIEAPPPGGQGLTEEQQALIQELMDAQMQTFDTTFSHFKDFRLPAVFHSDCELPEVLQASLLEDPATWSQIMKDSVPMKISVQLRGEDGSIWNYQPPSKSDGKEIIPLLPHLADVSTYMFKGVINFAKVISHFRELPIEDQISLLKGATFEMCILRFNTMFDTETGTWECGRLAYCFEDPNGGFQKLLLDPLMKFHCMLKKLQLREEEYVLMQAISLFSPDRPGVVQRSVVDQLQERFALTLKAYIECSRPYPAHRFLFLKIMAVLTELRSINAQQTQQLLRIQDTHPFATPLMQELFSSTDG
Cytochrome P450 2C19 (Homo sapiens), sequence (P33261 whole entry, looked up): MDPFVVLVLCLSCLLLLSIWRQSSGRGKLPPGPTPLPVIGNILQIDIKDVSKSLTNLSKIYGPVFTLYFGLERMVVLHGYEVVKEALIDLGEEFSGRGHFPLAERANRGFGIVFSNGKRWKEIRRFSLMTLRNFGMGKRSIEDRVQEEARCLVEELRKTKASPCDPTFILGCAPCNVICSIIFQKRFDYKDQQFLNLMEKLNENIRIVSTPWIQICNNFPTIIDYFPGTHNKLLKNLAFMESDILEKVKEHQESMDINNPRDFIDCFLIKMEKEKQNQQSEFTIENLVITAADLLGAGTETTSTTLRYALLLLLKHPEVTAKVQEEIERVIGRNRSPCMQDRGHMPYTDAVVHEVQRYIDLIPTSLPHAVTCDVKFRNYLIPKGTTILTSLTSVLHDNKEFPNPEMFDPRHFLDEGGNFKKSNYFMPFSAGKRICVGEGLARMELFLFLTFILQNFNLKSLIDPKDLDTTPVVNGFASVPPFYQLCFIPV
Cytochrome P450 2D6 (Homo sapiens), sequence (P10635 whole entry, looked up): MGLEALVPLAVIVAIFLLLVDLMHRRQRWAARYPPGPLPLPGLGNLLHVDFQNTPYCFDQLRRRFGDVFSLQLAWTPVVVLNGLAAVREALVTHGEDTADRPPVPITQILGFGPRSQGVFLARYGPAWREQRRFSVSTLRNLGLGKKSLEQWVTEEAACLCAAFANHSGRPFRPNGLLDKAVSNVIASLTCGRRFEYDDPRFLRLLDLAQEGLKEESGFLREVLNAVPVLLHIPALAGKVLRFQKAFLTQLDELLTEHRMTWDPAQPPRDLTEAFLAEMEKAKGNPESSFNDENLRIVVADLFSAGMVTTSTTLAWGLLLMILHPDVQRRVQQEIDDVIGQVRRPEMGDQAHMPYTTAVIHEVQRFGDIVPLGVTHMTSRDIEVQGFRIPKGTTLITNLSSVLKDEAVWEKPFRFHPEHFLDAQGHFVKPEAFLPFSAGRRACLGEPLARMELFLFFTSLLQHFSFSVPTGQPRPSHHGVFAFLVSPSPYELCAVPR
Thyrotropin-releasing hormone receptor (Homo sapiens), sequence (P34981 whole entry, looked up): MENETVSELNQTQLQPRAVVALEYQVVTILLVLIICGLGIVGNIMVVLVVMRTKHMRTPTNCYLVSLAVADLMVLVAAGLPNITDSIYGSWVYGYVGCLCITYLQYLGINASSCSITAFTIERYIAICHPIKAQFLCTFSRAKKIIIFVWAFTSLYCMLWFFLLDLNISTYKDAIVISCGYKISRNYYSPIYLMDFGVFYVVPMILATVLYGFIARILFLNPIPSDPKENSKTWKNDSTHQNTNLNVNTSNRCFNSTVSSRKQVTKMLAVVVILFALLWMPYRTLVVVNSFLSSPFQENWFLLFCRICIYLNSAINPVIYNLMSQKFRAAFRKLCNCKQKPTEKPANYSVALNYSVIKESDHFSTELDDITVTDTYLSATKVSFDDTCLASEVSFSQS
Progesterone receptor (Homo sapiens), sequence (P06401 whole entry, looked up): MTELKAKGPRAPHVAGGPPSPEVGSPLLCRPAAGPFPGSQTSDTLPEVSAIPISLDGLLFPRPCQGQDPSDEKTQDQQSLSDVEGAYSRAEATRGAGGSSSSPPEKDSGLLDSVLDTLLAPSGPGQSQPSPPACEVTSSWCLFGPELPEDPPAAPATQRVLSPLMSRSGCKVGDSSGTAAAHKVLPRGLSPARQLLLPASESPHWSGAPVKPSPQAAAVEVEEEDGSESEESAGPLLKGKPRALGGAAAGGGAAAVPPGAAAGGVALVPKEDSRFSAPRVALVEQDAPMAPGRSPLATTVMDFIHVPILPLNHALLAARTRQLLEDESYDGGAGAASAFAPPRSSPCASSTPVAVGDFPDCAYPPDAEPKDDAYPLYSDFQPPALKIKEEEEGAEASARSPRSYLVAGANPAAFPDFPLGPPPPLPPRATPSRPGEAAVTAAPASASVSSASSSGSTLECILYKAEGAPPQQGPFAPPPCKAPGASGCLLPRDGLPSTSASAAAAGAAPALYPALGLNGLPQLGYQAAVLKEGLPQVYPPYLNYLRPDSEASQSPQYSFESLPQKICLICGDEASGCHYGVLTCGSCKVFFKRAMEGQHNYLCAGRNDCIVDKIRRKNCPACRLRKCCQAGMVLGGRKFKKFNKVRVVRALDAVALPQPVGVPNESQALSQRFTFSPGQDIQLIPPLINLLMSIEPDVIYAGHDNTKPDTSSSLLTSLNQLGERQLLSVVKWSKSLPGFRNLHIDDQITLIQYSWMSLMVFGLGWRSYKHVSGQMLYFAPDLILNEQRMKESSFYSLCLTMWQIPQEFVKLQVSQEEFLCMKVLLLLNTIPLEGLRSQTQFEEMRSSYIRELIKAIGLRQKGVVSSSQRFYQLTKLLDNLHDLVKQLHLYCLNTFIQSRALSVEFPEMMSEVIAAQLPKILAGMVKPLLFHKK

As for `O=c1c2ccccc2nnn1CCl`, the result in assay [1], in assay [6], in assay [7] and in assay [10] was inactive. In addition, the Potency entry in assay [2], in assay [3], in assay [4], in assay [5], in assay [8] and in [9] was “inactive” in each case. Also, the Potency entry in assay [11], in assay [12] and in [13] was “inactive” in each case. Besides, the Potency is 61.1 µM (active) in assay [14] and 14.2 µM (active) in assay [15].
In the case of `NC(=S)N/N=C/c1cccnc1`, the outcome in assay [1], in assay [6], in assay [7] and in assay [10] was inactive. Moreover, the Potency result in assay [2], in assay [3], in assay [4], in assay [5], in [8] and in assay [9] was “inactive” each time. The Potency entry in assay [11], in assay [12], in assay [13], in assay [14], in assay [17] and in assay [18] was “inactive” in each case. In addition, the Potency entry in assay [15] and in assay [19] was “inactive” in each case. Further, in assay [16], the max activation is -5.63%.
As for `Cc1ccc(C)o1`, the compound was called inactive in [1], in assay [6], in [7] and in [10]. Further, the Potency entry in assay [2], in assay [3], in [20], in [5], in assay [8] and in assay [9] was “inactive” throughout. Also, the Potency result in [11], in [12], in [13], in assay [14], in [15] and in assay [19] was “inactive” in each case.
Turning to `CCCCOC(=O)/C=C\C(=O)OCCCC`, the outcome in [1], in [6], in [7] and in assay [10] was inactive. In addition, the Potency result in [2], in assay [3], in [4], in assay [5], in assay [8] and in assay [9] was “inactive” throughout. Also, the Potency result in assay [11], in [12], in [13], in assay [14] and in [15] was “inactive” throughout. In addition, the Potency in [19] is 3.28 µM (active).
On to `CN(c1nccc(=O)[nH]1)C1CCN(c2nc3ccccc3n2Cc2ccc(F)cc2)CC1`, for which the result in [1], in assay [6], in assay [7] and in assay [10] was inactive. The Potency entry in [2], in [20], in [4], in [5], in assay [8] and in assay [9] was “inactive” in each case. For the same compound, the Potency result in assay [12], in assay [13], in [17] and in assay [19] was “inactive” in each case. For the same compound, the max activation in [16] is -3.1%. Also, in [15], the Potency was 12.3 µM (active).
Consider `CCOC(=S)SSC(=S)OCC`, for which the call in assay [1], in [6] and in assay [10] was inactive. For the same compound, the Potency entry in [2], in assay [3], in assay [4], in assay [5], in assay [9] and in [11] was “inactive” throughout. Further, the Potency entry in [12], in [13], in [14] and in assay [17] was “inactive” in each case. Moreover, the max activation in assay [16] is -2.15%.

The values are drawn from PubChem BioAssay (Tox21).
